# FBW7 act: FBW7 E3 ligase activators, primary screen, biochemical, AlphaScreen, human; normalized activity (activation), % at 26.1 µM; 0.13% of 650,000 active; F-box/WD repeat-containing protein 7 (Homo sapiens), Q969H0; AlphaScreen FBW7–phospho-cyclin E peptide binding, activator screen; in the data active = normalized activity above about 1.9%;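 note: purified mutant Fbw7 with reduced substrate affinity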
# Target sequence (Q969H0 whole entry, looked up): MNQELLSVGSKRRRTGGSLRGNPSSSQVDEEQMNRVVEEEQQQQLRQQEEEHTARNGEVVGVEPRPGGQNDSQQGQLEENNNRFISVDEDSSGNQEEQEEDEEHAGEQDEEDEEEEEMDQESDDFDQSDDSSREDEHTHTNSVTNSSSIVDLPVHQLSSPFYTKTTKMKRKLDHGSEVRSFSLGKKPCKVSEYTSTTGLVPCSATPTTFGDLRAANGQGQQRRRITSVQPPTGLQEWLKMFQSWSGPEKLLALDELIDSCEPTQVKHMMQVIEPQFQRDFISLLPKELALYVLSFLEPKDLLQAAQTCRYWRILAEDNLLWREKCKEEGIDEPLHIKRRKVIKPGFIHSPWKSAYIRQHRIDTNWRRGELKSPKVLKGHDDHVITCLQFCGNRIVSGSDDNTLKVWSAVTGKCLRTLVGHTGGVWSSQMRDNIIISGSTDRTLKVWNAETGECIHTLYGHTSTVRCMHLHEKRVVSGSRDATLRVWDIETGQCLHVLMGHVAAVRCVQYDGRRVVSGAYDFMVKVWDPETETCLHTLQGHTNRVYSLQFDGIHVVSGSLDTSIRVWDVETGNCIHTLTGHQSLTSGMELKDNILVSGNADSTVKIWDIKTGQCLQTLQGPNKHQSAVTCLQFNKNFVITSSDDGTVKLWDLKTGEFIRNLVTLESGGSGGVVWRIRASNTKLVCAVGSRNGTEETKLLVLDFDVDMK
# TEAD-YAP block: TEAD-YAP interaction inhibition, primary screen, TEAD-YAP interaction inhibitor project, luminescence, HEK-TIYL cells; TEAD-Gal4/YAP UAS-luciferase luminescence; inhibition, % at 9.12 µM; 1.4% of 640,000 active; in the data active = inhibition above about 32%;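 note: 0% = median of test compound wells and 100% = reference inhibitor wells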
# MITF inh: MITF inhibitors, primary screen, biochemical, AlphaScreen, human. AlphaScreen MITF homodimerization, bead proximity signal. inhibition, % at 2.6 µM. 0.91% of 650,000 active. AID 1259374, 2018; in the data active = inhibition above about 50%;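 note: 0% = vehicle wells with protein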
# GPR151 ag: activators of human GPR151, primary screen, cell-based, PathHunter beta-arrestin, luminescence | activation, % at 11.2 µM | AID 1508602, 2020 | 1% of 650,000 active | PathHunter beta-arrestin GPR151 cells; in the data active = activation above about 4.9%;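 note: 0% = median of compound wells and 100% = cells with positive control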
# Numbers without * were called inactive. Sampled rows, rich in hits. Any-hit rate of the full collection: about 3.5%.
SMILES,FBW7 act,TEAD-YAP block,MITF inh,GPR151 ag
COc1ccc(N2C(N)=C(C#N)C(c3cc(OC)c(OC)c(OC)c3)C3=C2CCCC3=O)cc1 (stereo unspecified),-0.1,53.7*,8.1,0.8
Cc1ccc(C(Nc2ccccn2)c2ccc3cccnc3c2O)s1 (stereo unspecified),-0.3,81.0*,35.3,0.4
O=C(c1cc(-c2cccc(O)c2)on1)N1CCCCC1,0.1,67.1*,16.5,-2.7
Cc1cc(NCCOc2ccccc2)nc(Nc2ccc(N3CCOCC3)cc2)n1,-0.4,42.9*,3.8,-1.9
Cc1sc2nc(Cc3ccccc3)n(C3CCN(C(=O)c4ccco4)CC3)c(=O)c2c1C,0.1,-6.1,5.7,0.5
O=C(Nc1ccc(Nc2ccccc2)cc1)c1ccc(C(=O)c2ccccc2)o1,-0.1,43.1*,9.4,2.8
Cc1ccc(C2=NS(=O)(=O)N(C)C(C(=O)N(C)C3CCCCC3)=C2)cc1,-0.2,-0.1,5.9,-2.0
COC(=O)c1ccc(CN2CCN(c3ccccc3OC)CC2)cc1,0.1,6.0,31.0,-0.1
Cc1cc(-c2cccc3cnc(Nc4ccc(-n5cnc(C)n5)cc4)nc23)ccn1,1.0,62.2*,5.8,0.6
COC(=O)c1ccc2c(c1)CN(c1ccc(F)cc1)C2,-0.1,-62.4,-7.3,2.2
Oc1ccc(/C=C/c2nc3ccccc3s2)cc1,0.5,72.9*,13.0,-10.4
CCOc1ccc(-c2cnc3ccccc3n2)cc1,0.2,75.3*,8.1,-5.3
CN(C)c1ccc(/C=N\NC(=O)c2cc(N)ccc2O)cc1,-0.5,8.5,64.2*,0.2
Cc1ccnc(NC(c2ccco2)c2c(C)[nH]c3ccccc23)c1 (stereo unspecified),-0.2,38.0*,-8.8,-0.2
O=C(CCN1C(=O)/C(=C/C=C/c2ccccc2)SC1=S)Nc1ccccn1,1.1,11.9,26.6,1.0
Fc1cnc(N/N=C/c2cccs2)nc1N1CCOCC1,0.1,44.7*,7.8,-4.2
Cc1cc(Cl)ccc1OCC(=O)Nc1cccc(Cl)c1Cl,-0.2,6.7,-1.4,1.2
CCC(C)NS(=O)(=O)c1ccc(C#N)cc1 (stereo unspecified),0.3,5.9,-1.4,-0.2
FC(F)(F)c1cccc(-c2cc(NCCCn3ccnc3)nc(-c3ccccn3)n2)c1,-0.8,6.5,20.8,0.6
O=C1CCCC2=C1C(c1cccc(O)c1)NC(=S)N2 (stereo unspecified),0.1,64.6*,-22.0,0.8
O=C1C(NC2CCCC2)=C(N2CCOCC2)C(=O)c2ccccc21,-0.1,79.2*,27.0,-3.0
COC(=O)c1c(NC(=O)c2ccc(C)cc2)sc2c1CCCCC2,0.4,-0.6,6.0,-1.0
N#Cc1ccc(-c2ccccc2)nc1SCc1ccccc1F,0.1,43.0*,-7.5,2.0
Cn1nc(CC(=O)Nc2ccccc2Br)c2ccccc2c1=O,-0.1,25.2,-3.5,-1.1
Cc1ccc(-c2cnn3c(N4CCC(O)CC4)ccnc23)cc1C,0.3,-83.0,2.2,0.0
SMILES,FBW7 act,TEAD-YAP block,MITF inh,GPR151 ag
CC(C)(C)NC(=O)NC(=O)COc1ccccc1C#N,-0.1,40.3*,0.7,-2.1
Brc1ccc(C2N(c3ccccc3)CCN2c2ccccc2)s1,0.0,-17.3,-0.2,-0.3
O=C1NC(=S)N(c2ccc(F)cc2)C(=O)/C1=C\c1ccc2c(c1)OCCO2,-0.2,8.5,71.2*,1.0
COc1ccc(-c2nc(CSCC(=O)NC3CCCC3)c(C)o2)cc1,0.6,-0.4,19.0,2.8
O=C1N[C@@H](Cc2ccc(O)cc2)C(=O)N2CCN(Cc3nc(-c4ccc(F)cc4)cs3)C[C@H]12,0.7,4.5,10.1,0.5
COc1ccccc1/C=C1\N=C(c2ccc(C(C)(C)C)cc2)OC1=O,0.5,8.4,0.8,-0.6
Oc1ccc(-c2cnn3c(N4CCC(O)CC4)ccnc23)cc1,-0.4,51.5*,6.0,-0.8
COc1ccc(N2C(SC)=NC(=Nc3ccc(C)cc3)C23CCC(C(C)(C)C)CC3)cc1 (stereo unspecified),0.0,2.3,12.6,-0.2
COc1cccc(CNC(=O)Nc2nc3ccc(-c4cn[nH]c4)cc3s2)c1,0.1,96.4*,4.2,0.0
COC(=O)c1ccccc1NS(=O)(=O)c1ccc2c(c1)NC(=O)C(C)C(=O)N2 (stereo unspecified),-0.1,3.6,-2.0,-0.6
COc1cc(CNC(=O)c2ccc3ccccc3n2)cc(OC)c1OC,-0.1,44.7*,-0.1,-0.1
O=C(CSCC(=O)Nc1cccc(C(F)(F)F)c1)Nc1cccc(C(F)(F)F)c1,-0.2,3.6,-1.6,1.0
Cc1c(NC(=O)CSc2nnc3c4ccccc4n(CCc4ccccc4)c3n2)c(=O)n(-c2ccccc2)n1C,0.1,46.5*,11.4,0.4
O=C(Nc1cccc(O)c1)c1cc(-c2cccs2)on1,0.7,77.4*,12.9,-3.6
O=S(=O)(c1ccc(Br)cc1)N1CCN(Cc2ccc(F)cc2)CC1,0.6,8.4,5.5,-1.7
O=C(/C=C/Nc1ccc(Br)cc1)c1cccs1,-0.1,41.2*,-4.0,-1.9
CC(=O)Nc1ccccc1OCC(=O)Nc1ccc(Br)c(C)c1,0.7,10.9,1.2,1.8
Cc1cccc(C2c3[nH]c4ccccc4c3CCN2C(=O)CCCN2CCCCC2=O)n1 (stereo unspecified),0.2,-1.9,-4.8,-0.5
CCOC(=O)C1=C(C)NC(=O)NC1c1ccc(OCc2ccccc2)cc1 (stereo unspecified),-0.1,-16.9,3.0,-1.4
CCc1ccc2nc3sc(C(N)=O)c(N)c3cc2c1,-0.1,91.5*,10.8,-2.9
CCOc1ccccc1Nc1nc(-c2c(C)nc3ccccn23)cs1,-0.3,7.0,-0.5,0.3
Cc1cnc(Nc2ccc(-n3ccnc3)cc2)nc1Nc1ccc2c(c1)OCO2,-0.2,60.5*,2.5,-1.5
NC(=O)C1CCN(C(=S)NC(=O)c2ccc(Cl)cc2)CC1,2.3*,-5.7,6.9,-0.3
O=C(NCc1cccc(C(F)(F)F)c1)c1csc(Nc2ccc(N3CCOCC3)cc2)n1,0.1,51.4*,22.1,2.6
CCn1nc(C(=O)OCC(=O)Nc2cc(C)on2)c2ccccc2c1=O,0.1,-3.8,12.4,0.0
COc1ccc(/C=N/Nc2ncnc3nc[nH]c23)c(OC)c1,-0.2,37.6*,8.7,-3.3
Cc1cc(C)c2nc(C(C#N)C(=O)c3nc(S(C)(=O)=O)ncc3Cl)[nH]c(=O)c2c1 (stereo unspecified),0.1,7.5,6.0,-0.3
COc1cccc(CNC(=O)Nc2ccc(-c3cn[nH]c3)cc2N(C)CCO)c1,-0.1,54.1*,40.4,-1.2
CC(C)C(=O)NCCc1nnc2n1CCN(Cc1ccc(-c3ccccc3)cc1)CC2,0.0,-2.8,17.5,-0.3
